According to PubChem BioAssay AID463173 (ICCB-Longwood Screening Facility, Harvard Medical School, 2010):
Out of some 52,000 compounds screened, about 4,300 (8.3%) were called active. No stated cut-off is given here; in the data, active means survival mostly below about 52% (no sharp cut-off); inactive means mostly above about 56%. This excerpt belongs to a sample that is enriched for actives.

Each molecule was assayed on DeltatarO mutant (assay: S. aureus survival, RN4220 and DeltatarO strains – OD600, teichoic acid synthesis inhibitors, primary screen (AID 463173)). Settings: S. aureus RN4220 wild type/DeltatarO growth, OD600, 18 h, stronger effect = lower value, screened at 18.75 µg/mL (by protocol).

Compound | survival
CCOc1ccccc1Nc1sc(C(=O)c2ccccc2)c(N)c1S(=O)(=O)c1ccc(C)cc1 | 92% (inactive)
CN(C)S(=O)(=O)Nc1ccc(-c2cn3ccsc3n2)cc1 | 55% (inactive)
O=C1CSC2(C(=O)N(Cc3ccccc3F)c3ccccc32)N1c1cccc(C(F)(F)F)c1 (stereo unspecified) | 87% (inactive)
COc1ccc(COC(=O)C2=C(C)NC3(O)c4ccccc4C(=O)C23O)cc1 (stereo unspecified) | 90% (inactive)
CCSc1nsc(NC(=O)Nc2cccc(OC)c2)n1 | 96% (inactive)
CCOC(=O)C1CCN(C(c2ccc(OCC)cc2)c2c(O)cc(C)n(CCOC)c2=O)CC1 (stereo unspecified) | 67% (inactive)
Cc1cc(OCC(=O)N2CCC(c3nc4ccccc4s3)CC2)ccc1Cl | 23% (active)
Cn1c(=O)c2c(-c3ccc(Br)cc3)n(Cc3ccc(F)cc3)cc2n(C)c1=O | 49% (active)
Cc1cc(C(=O)Nc2cccc(C(F)(F)F)c2)c2c(C)nn(-c3cccc(F)c3)c2n1 | 17% (active)
Cc1cc(C)nc(NC(N)=NC2CCCCC2)n1 | 87% (inactive)
CC1=C(C(=O)Nc2ccccc2)C(c2ccccc2Cl)n2ncc(C(=O)Nc3cccc(C)c3)c2N1 (stereo unspecified) | 88% (inactive)
N#Cc1ccc(-c2cccs2)nc1SCc1ccc(Br)cc1 | 74% (inactive)
COc1ccc(NC(=O)c2sc3nc4c(cc3c2N)CN(Cc2ccccc2)CC4)cc1 | 96% (inactive)
O=S(=O)(NCCc1nnc2ccc(SCc3cccc(Cl)c3)nn12)c1ccccc1 | 58% (inactive)
COc1ccc(NC(=O)c2cc(-c3ccccc3F)no2)cc1 | 78% (inactive)
CC(C)c1ccc(OCC(=O)Nc2ccc(S(=O)(=O)Nc3ncccn3)cc2)cc1 | 75% (inactive)
O=C(Nc1cccc(F)c1)C1CCCN(S(=O)(=O)c2cccc3cccnc23)C1 (stereo unspecified) | 70% (inactive)
Cc1ccc(CCNc2nc3ccccc3c3nc(-c4ccccc4)nn23)cc1 | 44% (active)
COc1cccc2cc(-c3nc4ccc(C)cc4[nH]3)c(=O)oc12 | 98% (inactive)
Cc1ccccc1NC(=O)CN1C(=O)CCn2nc(-c3cccn3C)cc21 | 83% (inactive)
CCOc1ccccc1-n1nnc(-c2nc(-c3ccccc3C)no2)c1C | 96% (inactive)
COc1ccc(-c2cc(C(F)(F)F)nc(SCC(=O)NCc3ccc(OC)c(OC)c3)n2)cc1 | 60% (inactive)
COc1ccccc1CNC(=O)CCc1c(C)nc2cc(-c3ccc(Cl)cc3)nn2c1C | 129% (inactive)

Compound | survival
CCc1cccc(C)c1NS(=O)(=O)c1cc2[nH]c(=O)c(=O)[nH]c2cc1C | 80% (inactive)
O=C(Cc1ccccc1)Nc1sc2c(c1C(=O)Nc1ccc(Cl)cc1)CCCC2 | 47% (inactive)
CCN1C(=O)c2ccccc2Sc2ccc(NC(=O)c3ccc(C#N)cc3)cc21 | 102% (inactive)
CCOc1cc(-c2nc(-c3ccc(-c4ccc(OC)cc4)nc3OC)no2)cc(OCC)c1OCC | 75% (inactive)
Cc1ccc(-c2ccc(=O)n(CC(=O)NCCc3ccccc3)n2)cc1 | 57% (inactive)
COc1ccc(CNC(=O)C2CCN(C(=O)c3ccc(-n4ccc5ccccc54)s3)CC2)cc1 | 90% (inactive)
COc1ccc(NC(=O)CCS(=O)(=O)c2nc(-c3ccc4c(c3)OCO4)cc(C(F)(F)F)n2)cc1OC | 79% (inactive)
CC(C)(C)OC(=O)N1CCC(c2c(C(=O)NCc3ccccc3)cnn2-c2ccc(F)cc2)CC1 | 128% (inactive)
CCOc1ccc(NC(=O)N2CCC(CN3CCc4ccccc4C3)CC2)cc1 | -1% (active)
Cc1cccc(NC(=O)CN2C(=O)C3(SCC(=O)N3c3ccccc3)c3ccccc32)c1 (stereo unspecified) | 123% (inactive)
CCOc1ccc(Nc2c(S(=O)(=O)c3ccc(Cl)cc3)cnc3ccc(OCC)cc23)cc1 | 66% (inactive)
CCOc1ccc(NC(=O)N2CC=C(c3c[nH]c4ccccc34)CC2)cc1 | 83% (inactive)
COc1cccc(CNC(=O)c2c(O)nc3ccccn3c2=O)c1 | 43% (active)
COc1cccc(CNC(=O)C2(c3cccs3)CCOCC2)c1 | 92% (inactive)
CCSc1nc2c([nH]c3ccccc32)c(=O)n1-c1ccc(F)cc1 | 87% (inactive)
Cc1ccc(C)c(Nc2nnc(-c3ccc(C)c(S(=O)(=O)N4CCN(C)CC4)c3)c3ccccc23)c1 | 84% (inactive)
COc1cc(C(=O)Nc2ccc3oc(-c4ccc(C)c(Br)c4)nc3c2)cc(OC)c1OC | 93% (inactive)
CC(C)OC(=O)c1cccc(NC(=O)Cn2nnc3sc4c(c3c2=O)CCCC4)c1 | 75% (inactive)
CCOC(=O)c1ccc(N2C(=O)c3n[nH]c(C)c3C2c2cccc(Br)c2)cc1 (stereo unspecified) | 8% (active)
CCCc1cc(=O)oc2cc(C)c3c(C(C)(C)C)coc3c12 | 88% (inactive)
CCCCn1c(=O)c2oc3ccccc3c2n(Cc2ccccc2C)c1=O | 55% (inactive)
Cc1cccc(N2CCN(S(=O)(=O)c3cn(C)c(C)n3)CC2)c1C | 0% (active)
COc1ccc(-c2nn(-c3ccccc3)cc2C2NC(=O)NC(C)=C2C(=O)OC(C)C)cc1Cl (stereo unspecified) | 106% (inactive)

Compound | survival
Cc1cc(C(F)(F)F)n2nc(C)cc2n1 | 68% (inactive)
Cc1cc(NS(=O)(=O)c2ccc(NC(=O)COc3ccccc3Br)cc2)no1 | 67% (inactive)
CCN1CCN(Cc2c(O)ccc3c(=O)c(Oc4ccccc4C(C)C)c(C(F)(F)F)oc23)CC1 | 51% (active)
CCC(=O)N1CCc2cc(CNC(=O)C(CC)c3ccccc3)ccc21 (stereo unspecified) | 92% (inactive)
COc1cccc(NC(=O)c2oc3ccccc3c2NC(=O)c2cc3ccccc3o2)c1 | 51% (inactive)
COc1ccc(/C=C/C(=O)Nc2cc(-c3nc4ccccc4o3)ccc2OC)cc1 | 50% (inactive)
Cc1ccccc1Cn1c(=O)n(CCC(=O)NCc2ccco2)c(=O)c2sccc21 | 106% (inactive)
COc1ccc(-c2nnc(SCC(=O)Nc3ccc(Cl)cc3)s2)cc1 | 84% (inactive)
O=S(=O)(c1ccccc1)c1nc(-c2ccc(F)cc2)oc1N1CCCCCC1 | 33% (active)
Cc1ccc(NC(=O)c2cnn(-c3ccc(C)c(C)c3)c2C2CCN(C(=O)OC(C)(C)C)CC2)c(C)c1 | 109% (inactive)
CCOC(=O)C1CCCN(C(=O)c2cc3c(Cl)nc4ccccc4c3s2)C1 (stereo unspecified) | 26% (active)
Cc1cccc(C(=O)Nc2c(-c3ccccc3)nc3cc(C)ccn23)c1 | 27% (active)
COc1ccc(CCNC(=O)c2cc3c(=O)n4ccccc4nc3n2C)cc1 | 61% (inactive)
COc1ccc(OC)c(CCNC(=O)CCn2c(=O)c3cccn3c3ccc(F)cc32)c1 | 58% (inactive)
Fc1ccc(N2CCN(c3ncnc4[nH]ncc34)CC2)cc1 | 95% (inactive)
COc1cccc(C(=O)NCC(C)C)c1 | 81% (inactive)
CN(C)S(=O)(=O)N(CC(=O)NCCSCc1ccc(Cl)cc1Cl)c1ccccc1 | 47% (active)
CCCC(O)c1nc2ccccc2n1CCCCOc1ccc(OC)cc1 (stereo unspecified) | 52% (inactive)
CC(C)Oc1ccc(NC(=O)C2COc3ccccc3O2)cc1 (stereo unspecified) | 103% (inactive)
CC(C)(C)NSc1nc2ccccc2s1 | 58% (active)
Cc1ccc(C)c(CN2C(=O)CSc3ccc(C(=O)NCc4ccc(F)cc4)cc32)c1 | 46% (active)
Cc1ccc(N2CCN(C(=O)C3CCN(c4ncnc5c4nc4n5CCCCC4)CC3)CC2)c(C)c1 | 79% (inactive)
Cc1ccc(C(=O)Nc2ccc(-c3nc4ccccc4o3)cc2)cc1Cl | 68% (inactive)

Compound | survival
Nc1nnc(SCc2ccccc2)s1 | 49% (active)
CC(C)COC(=O)Nc1ccc2c(c1)OCO2 | 62% (inactive)
Cc1ccc2onc(CC(=O)N(C)c3ccccc3)c2c1 | 52% (inactive)
CCn1cnc2sc3c(c2c1=O)CCCC3 | 101% (inactive)
Cc1cc(-c2ccc(C)c(S(=O)(=O)NCCc3ccccc3)c2)on1 | 80% (inactive)
Cc1ccc(OCC(=O)Nc2nnc(SCc3cc(=O)n4cccc(C)c4n3)s2)cc1 | 76% (inactive)
CCOc1ccc(NC(=O)NC(C)c2c(-n3cccc3)sc3c2CCN(CC)C3)cc1 (stereo unspecified) | 96% (inactive)
CCC(=O)N(Cc1cc(=O)[nH]c2ccccc12)C1CCCCC1 | 69% (inactive)
Cc1nn(CCCC(=O)Nc2cc(C(F)(F)F)ccc2Cl)c(=O)c2c1sc1ccccc12 | 78% (inactive)
Cc1ccc2c(=O)cc(C(=O)Nc3ccc(S(=O)(=O)N4CCC(C)CC4)cc3)oc2c1C | 60% (inactive)
Cc1cccc2cc(CN(Cc3ccco3)C(=O)N3CCOCC3)c(Cl)nc12 | 85% (inactive)
O=C(O)CCC(=O)NCc1ccccn1 | 82% (inactive)
CCS/C(=C(\C#N)C(N)=O)c1ccc(-c2ccccc2)[nH]1 | 59% (inactive)
O=C(Nc1ccc(F)cc1)c1oc2ccccc2c1NC(=O)C1CCCCC1 | 11% (active)
Cc1cccc(NC(=O)CSc2nc3c(c(=O)[nH]2)CN(Cc2ccc4c(c2)OCO4)CC3)c1C | 78% (inactive)
CCc1cccc(C)c1Nc1c(-c2ccc(F)cc2)nc2sccn12 | 35% (inactive)
Cc1ccc(OC(=O)c2cc(-c3ccc4c(c3)OCCO4)on2)cc1C | -2% (active)
CCN(CC)c1ccc(-c2nc(-c3ccco3)no2)cc1[N+](=O)[O-] | 47% (inactive)
Cc1ccc(-c2nc3n(n2)C(c2ccccc2Cl)C=C(c2ccc(Cl)cc2)N3)cc1 (stereo unspecified) | 95% (inactive)
CCN(CC)Cc1c(NC(=O)c2ccc(OC)cc2)sc2c1CCCC2 | 71% (inactive)
COc1cccc2c1Oc1nc(-c3ccccc3)nc(SCC(=O)N3CCCCC3)c1C2 | 100% (inactive)
Cc1cccc(C(=O)Nc2ccc(C(=O)OCc3cc(=O)n4nc(CC(C)C)sc4n3)cc2)c1 | 99% (inactive)
